Assay outcomes (PubChem BioAssay)
NSD2 inh = inhibitors of human NSD2 methyltransferase; O96028; NSD2-SET H3K36me1 DELFIA fluorescence, biochemical; inhibition, % at 12.5 µM; 44,000 compounds, 0.07% hits; in the data active = inhibition above about 54%, passing the limit was not always enough;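 note: inhibitors reduce the monomethyl H3K36 fluorescence signal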
Numbers without * were called inactive. Shown is part of a subset that was picked to be rich in hits.

SMILES | NSD2 inh
C(=C\c1ccccc1)/C=N/N1CCN(Cc2cccc3ccccc23)CC1 | 3.6
O=C(O)[C@H]1O[C@@H](Oc2cc(O)c3c(=O)c(-c4ccc(O)cc4)coc3c2)[C@H](O)[C@@H](O)[C@@H]1O | -0.3
CCC(=O)NC(c1c(C)[nH]n(-c2ccccc2)c1=O)(C(F)(F)F)C(F)(F)F | 2.3
C[C@@H]1CC[C@]2(C)[C@H](CC[C@@H](O)[C@]2(C)O)[C@@]1(C)CC/C(=C/CO)CO | 27.9
Cc1ccccc1C(C#N)C(CC#N)c1ccccc1 (centres undefined) | -2.9
CC(=O)c1c(O)cc(O[C@@H]2O[C@H](CO)[C@@H](O)[C@H](O)[C@H]2O)cc1O | 34.8
CCOc1cc(OCC)cc(C(=O)N[C@@H](Cc2ccc(-n3cc(COc4ccccc4/C=C(C)/C=C/C(=O)NO)nn3)cc2)C(=O)OC)c1 | -4.1
CCC1C/C(=C\c2sccc2C)C(=O)/C(=C/c2sccc2C)C1 (centres undefined) | 1.7
Cc1nc(C(F)(F)F)nc(Sc2cccc(C(F)(F)F)c2)c1C | 3.4
Cc1cccc(Nc2nnc(-c3ccc(C)c(S(=O)(=O)NCCO)c3)c3ccccc23)c1 | -2.6
O=C(/C=C/c1ccc(OCc2ccc(Cl)cc2)cc1)NO | 0.4
C[C@H](CCC(=O)O)[C@H]1CCC2[C@@H]3CC[C@@H]4C[C@H](O)CC[C@]4(C)C3C=C[C@@]21C (some centres undefined) | -6.6
CC(C)CC(=O)c1c(O)cc(O)cc1OC1OC(COC(=O)c2cc(O)c(O)c(O)c2)C(O)C(O)C1O (centres undefined) | 52.2*
O=C(CCCCCC(=O)N/N=C/c1nccs1)NO | -0.9
O=P(O)(C1Cc2ccccc2C1)C(O)c1ccco1 (centres undefined) | 0.4
CC12CC(c3ccoc3)OC(=O)C1CCC1(C)C2C2OC(=O)C1(O)C1OC21 (centres undefined) | 2.2
COc1ccc2[nH]c3c(OC)ncnc3c2c1 | 3.9
N#C/C(=C(\O)COc1ccccc1)c1nc2ccccc2[nH]1 | -0.4
O=C(NO)c1cccc(C(=O)N/N=C/c2ccc(O)c3ccccc23)c1 | -1.4
CC(=O)O[C@@H]1CC2C(C)(C)C(=O)C3OC3[C@]2(C)C2CC[C@@]3(C)[C@H](c4ccoc4)OC(=O)C4OC43[C@@]21C (some centres undefined) | -2.1
O=C1CCC(C(=O)Nc2cc(F)cc(F)c2)=NN1 | 3.6
COC(=O)[C@@H](O)[C@H]1[C@@]2(C)C[C@]3(O)C4[C@@H](O[C@]56CC(=O)O[C@@H](c7ccoc7)[C@@]5(C)CCC([C@]46O)[C@]13C)[C@H]2O (some centres undefined) | 75.6*
CCOc1ccc(-c2nc(C#N)c(NCCCN(CC)CC)o2)cc1 | -6.9
C/C=C1/[C@H](O[C@@H]2O[C@H](CO)[C@@H](O)[C@H](O)[C@H]2O)OC=C(C(=O)OC)[C@H]1CC(=O)OCCc1ccc(O)cc1 | -0.3
CC1OC(OCC2OC(OCC3(C)C(O)CCC4(C)C3CCC3(C)C4CCC4C5=CC(C)(C)CCC5(C(=O)O)CCC43C)C(O)C(O)C2O)C(O)C(O)C1O (centres undefined) | -25.2
SMILES | NSD2 inh
O=C(CCCCCC(=O)N/N=C/c1ccccc1)NO | -9.5
Cc1ccc(C)c(-c2csc(N)c2C#N)c1 | -4.6
CCCCC/C=C/C(=O)CCc1ccc(O)c(OC)c1 | 3.6
O=C(O)C(c1ccccc1)N1C(=O)/C(=C/c2ccncc2)SC1=S (centres undefined) | -2.4
COc1cc(CCC(O)CC(O)CCc2ccc(O)c(O)c2)ccc1O (centres undefined) | 31.5
CC1(C)CC[C@]2(C(=O)O[C@@H]3O[C@H](CO)[C@@H](O)[C@H](O)[C@H]3O)CC[C@]3(C)C(=CCC4[C@@]5(C)C[C@@H](O)[C@H](O)[C@@](C)(CO)C5[C@H](O)C[C@]43C)C2[C@@H]1O (some centres undefined) | 62.4*
COc1ccccc1-c1cc(=O)c2ccccc2o1 | -0.5
Cc1ccc(NCc2ccc(C(=O)Nc3ccccc3[N+](=O)[O-])cc2)cc1C | -6.6
CC1=CC(=O)CC2[C@@]1(C)CC[C@@H](C)[C@]2(C)CCC(C)CC(=O)O (some centres undefined) | -2.1
CCC1=Nc2cc(C(=O)N(C)Cc3ccccc3)ccc2Sc2ccc(C)cc21 | 2.7
O=C(O)C1CC=CCC1C(=O)Nc1ccc(Cc2ccncc2)cc1 (centres undefined) | 1.3
CN(CCO)c1ccc(/C=N/NC(=O)c2ccc(C(=O)NO)cc2)cc1 | 15.5
Fc1cccc(Cl)c1CN1CCN(CCCNc2ncnc3scc(-c4ccccc4)c23)CC1 | -6.3
Cc1cccc(C)c1Nc1c(CN2C(=O)c3ccccc3C2=O)nc2ccc(Br)cn12 | -0.3
O=C(N/N=C/c1ccc2ccccc2c1O)c1ccccn1 | 2.9
COc1ccc(-c2cc(=O)c3c(O)c(OC)c(O[C@@H]4O[C@H](CO)[C@@H](O)[C@H](O)[C@H]4O[C@@H]4O[C@@H](C)[C@H](O)[C@@H](O)[C@H]4O)cc3o2)cc1 | -3.8
